Screens from PubChem.
Compounds with a hit are over-represented: about 2.7% of the library has one in this group of screens.
Mcl1 Bid PPI – Mcl-1/Bid interaction inhibition; Q07820; TR-FRET Mcl-1/Bid-Dy647 peptide binding, 1536-well; inhibition, % at 21.7 µM; hit rate 0.97% among 220,000; AID 1021;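 active = compounds that cut the binding signal by more than half at the single screening dose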;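 also: His-tagged Mcl-1 with europium anti-His antibody binding Bid BH3 peptide; 0% = Mcl-1 plus peptide wells and 100% = peptide-only wells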
Pf gametocyte – P. falciparum stage V gametocyte viability inhibition; hit rate 0.065% among 150,000; inhibition, % at 10.9 µM; P. falciparum stage V gametocytes, ATP luminescence, 24 h;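 active = inhibition above the mean plus 3 SD of compounds within the control limits, set per campaign, cut at about 38% in these data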;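 also: 0% = DMSO wells and 100% = medium only without gametocytes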
Mcl1-Noxa inh – Mcl-1/Noxa interaction inhibition; hit rate 1.5% among 220,000; inhibition, % at 21.7 µM; AID 1022; TR-FRET Mcl-1/Noxa peptide binding, 2 h;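 active = compounds that cut the protein-peptide binding signal by more than 50% relative to plate controls in a single-dose test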;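 also: His-tagged Mcl-1 with rhodamine Noxa BH3 peptide and terbium anti-His antibody; 0% = Mcl-1 plus Noxa peptide wells and 100% = peptide-only wells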
14-3-3 Bad PPI – disrupts binding of bovine 14-3-3 zeta to phospho-Bad peptide; P63103; TR-FRET 14-3-3zeta/Dy647-pBad peptide displacement, 1 h; inhibition, % at 21.7 µM; hit rate 0.71% among 220,000;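 active = inhibition above about 70%, limit read from the data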;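 also: 0% = full 14-3-3 plus peptide FRET controls and 100% = background without 14-3-3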
Target sequence (P63103 whole entry, looked up): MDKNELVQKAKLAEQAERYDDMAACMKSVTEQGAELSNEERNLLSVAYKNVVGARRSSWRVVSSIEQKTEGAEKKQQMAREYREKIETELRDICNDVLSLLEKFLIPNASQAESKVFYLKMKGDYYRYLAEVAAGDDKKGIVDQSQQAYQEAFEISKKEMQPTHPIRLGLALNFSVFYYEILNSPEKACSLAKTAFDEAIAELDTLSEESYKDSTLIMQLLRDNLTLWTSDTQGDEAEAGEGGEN
Bim-Mcl-1 – human Bim-Mcl-1 interaction inhibition; Q07820; inhibition, % at 10 µM; Bead-based flow cytometry, Bim peptide-Mcl-1 binding; hit rate 0.1% among 190,000; in the data active = inhibition above about 40%;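 also: 0% = no compound tracer wells and 100% = peptide blocker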
eIF4E-4G inh – inhibitors of eIF4E and eIF4G interaction in translation initiation. AID 782. hit rate 0.37% among 220,000. inhibition, % at 21.7 µM. TR-FRET eIF4E-eIF4GI(517-606) binding, 2 h;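 active = inhibition above about 30%, limit read from the data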;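 also: 0% = full FRET control wells and 100% = background wells lacking eIF4GI fragment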
* marks the source's active call; other numbers are inactive results; x = not tested or not shown; [ ] = another dose, or the depositor's remark.

SMILES	Mcl1 Bid PPI	Pf gametocyte	Mcl1-Noxa inh	14-3-3 Bad PPI	Bim-Mcl-1	eIF4E-4G inh
CCN1CCN(c2cc(SC(C)C)nc(-c3ccc(OC)cc3)n2)CC1	3	x	20	71*[fluorescence artefact?]	0	2
COc1ccc(/C=N/n2c(=O)[nH]c3c([nH]c4ccc(Br)cc43)c2=O)cc1CN1CCOCC1	10	x	54*	40	-3	-35
Cc1ccc2[nH]c(=O)c(-c3nc4cc(C)ccn4c3NCc3ccco3)cc2c1	80*	x	60*	63	0	-8
Cc1ccc(N2CSC3=C(C#N)C(c4cccs4)CC(=O)N3C2)cc1 (configuration not stated)	-18	x	28	4	-8	1
FC(F)(F)c1ccc(C2Nc3cccc4cccc(c34)N2)cc1	-53	-6	27	0	-2	1
CC1=NNC(=O)C1CCC(=O)N/N=C(\C)c1ccccc1 (configuration not stated)	-84	x	-23	-16	0	1
O=C1Nc2ccccc2C(O)(C(=O)NCc2ccc3c(c2)OCO3)N1c1ccc(Cl)c(Cl)c1 (configuration not stated)	-12	x	8	0	0	5
CN1CCC(=NOc2ccc([N+](=O)[O-])cc2)CC1	-1	20	2	-3	-4	1
c1ccc2[nH]c(SCc3cn4cccnc4n3)nc2c1	-10	9	11	1	-7	0
CN(C)c1ccc(NC(=O)c2cccc(N3C(=O)CCC3=O)c2)cc1	-55	x	64*	-23	0	-2
CC(C)n1c(O)c(/C=C2\C=NN=C2c2ccccc2)sc1=S	-10	-26	66*	-5	x	-4
CCCC[C@@H]1CNCCN1CCc1cccc2ccccc12	x	6	x	x	x	x
Cc1ccc2occ(CN3CCN(Cc4ccccc4)CC3)c(=O)c2c1	20	x	x	72*	-1	-8
N#Cc1c(C(F)(F)F)cc(Cc2ccccc2)nc1SCC(=O)NCC(=O)O	x	-9	x	x	x	x
Cc1cc(C(=O)CSc2nnc(-c3ccncc3)n2-c2ccccc2)c(C)n1C	51*	-6	13	-10	2	-11
O=C(O)/C=C/C(=O)Nc1ccc2c(c1)NC(=O)CO2	18	7	51*	4	0	2
CSCC[C@@H](Nc1nc(-c2ccccc2)nc2c1oc1ccccc12)C(=O)O	60*	-13	27	2	-2	-4
C/C=C(\C)CN1CCN(c2ccccc2)CC1	45	x	45	74*	-2	12
COC(=O)c1csc(S(=O)(=O)N2CCCCC2)c1OC	6	2	8	2	x	-1
O=C(NCc1cccnc1)/C(=C\c1ccc(-c2ccc(Cl)c(Cl)c2)o1)S(=O)(=O)c1ccccc1	55*	15	40	-6	-5	-1
Cc1ccc(NS(=O)(=O)c2cc([N+](=O)[O-])ccc2NNC(=S)Nc2cccc(Cl)c2)c(C)c1	46	x	88*	-3	0	3
Cc1nnc(SCC(=O)Nc2nc(-c3ccccc3)cs2)n1N	-20	x	5	1	-1	-8
CC(NC(=O)Cn1cnc2c1c(=O)n(C)c(=O)n2C)c1ccccc1 (configuration not stated)	94*	x	20	-11	1	10
COc1ccc(NC(=O)/C=C/c2ccc(Br)o2)cn1	-28	19	58*	-1	2	4
CCOC(=O)N1CCC(NC(=O)c2cc(C(=O)NCC(OC)OC)ccc2CO)CC1	-7	x	-2	-16	-2	-2
SMILES	Mcl1 Bid PPI	Pf gametocyte	Mcl1-Noxa inh	14-3-3 Bad PPI	Bim-Mcl-1	eIF4E-4G inh
CC(C)N1CCc2c(sc(NC(=O)c3ccc(S(=O)(=O)N4CCc5ccccc54)cc3)c2C(N)=O)C1	16	x	72*	53	-1	-6
Cc1nn(-c2ccccn2)c2c1C(=O)C(Br)CC2 (configuration not stated)	-9	x	55*	-15	18	7
Cc1ccc(CSc2nc3ccccc3c(=O)[nH]2)cc1	-49	3	7	71*	-2	-3
CCOC(=O)Cc1csc(NC(=O)Cc2ccc(Br)cc2)n1	-2	1	-9	-5	x	2
COc1ccc(N2CCN(CC(=O)NC(=O)NCc3ccco3)CC2)cc1	-49	-16	8	-8	-5	0
CS(=O)(=O)c1ccc2nc(NC(=O)c3ccc(NS(=O)(=O)c4ccc(F)c(F)c4)cc3)sc2c1	64*	3	6	72*	x	-10
Cc1cc(N)ccc1-n1c(C)ccc1C	-204	-10	26	-7	0	-5
Cc1ccc(-n2ncc(Cl)c2C(=O)NC2CC2)cc1	-2	x	1	-5	-1	-1
